Measurements published in PubChem BioAssay AID602281 (The Scripps Research Institute Molecular Screening Center, 2012).
About 2,900 (0.81%) of roughly 360,000 compounds were called active. The sample holds actives, similar compounds and a random draw of the others, so the mix is not that of the screen. Values without a mark were called inactive.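 The calls were made as follows: active = inhibition above the mean inhibition across every tested compound plus 3 SD (cut at about 22% in these data); inactive = the rest.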

These compounds were tested against Perilipin-5 (Homo sapiens) + 1-acylglycerol-3-phosphate O-acyltransferase ABHD5 (Homo sapiens) (UniProt Q00G26+Q8WTS1) (assay: ABHD5-PLIN5 interaction inhibitors, primary screen, cell lysate, split luciferase complementation, luminescence (AID 602281;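 also: 0% = DMSO only wells and the 100% control is not disclosed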)). Conditions: Split G. princeps luciferase complementation, 4 h, at 4 µM, hits give high values.
Perilipin-5 (Homo sapiens) + 1-acylglycerol-3-phosphate O-acyltransferase ABHD5 (Homo sapiens), sequence (Q00G26 whole entry, looked up): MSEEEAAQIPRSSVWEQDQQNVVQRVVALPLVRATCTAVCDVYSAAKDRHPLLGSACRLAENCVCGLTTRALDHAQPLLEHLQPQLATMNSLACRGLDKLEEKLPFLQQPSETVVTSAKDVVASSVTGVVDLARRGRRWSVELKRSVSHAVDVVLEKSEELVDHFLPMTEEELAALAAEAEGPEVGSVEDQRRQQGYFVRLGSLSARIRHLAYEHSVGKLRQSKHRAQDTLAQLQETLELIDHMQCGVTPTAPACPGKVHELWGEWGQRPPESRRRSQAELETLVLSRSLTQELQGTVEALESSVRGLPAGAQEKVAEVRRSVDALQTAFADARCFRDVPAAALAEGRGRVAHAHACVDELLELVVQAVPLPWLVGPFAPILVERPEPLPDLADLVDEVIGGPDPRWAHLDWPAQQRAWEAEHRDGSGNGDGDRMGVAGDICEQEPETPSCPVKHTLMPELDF
Perilipin-5 (Homo sapiens) + 1-acylglycerol-3-phosphate O-acyltransferase ABHD5 (Homo sapiens), sequence (Q8WTS1 whole entry, looked up): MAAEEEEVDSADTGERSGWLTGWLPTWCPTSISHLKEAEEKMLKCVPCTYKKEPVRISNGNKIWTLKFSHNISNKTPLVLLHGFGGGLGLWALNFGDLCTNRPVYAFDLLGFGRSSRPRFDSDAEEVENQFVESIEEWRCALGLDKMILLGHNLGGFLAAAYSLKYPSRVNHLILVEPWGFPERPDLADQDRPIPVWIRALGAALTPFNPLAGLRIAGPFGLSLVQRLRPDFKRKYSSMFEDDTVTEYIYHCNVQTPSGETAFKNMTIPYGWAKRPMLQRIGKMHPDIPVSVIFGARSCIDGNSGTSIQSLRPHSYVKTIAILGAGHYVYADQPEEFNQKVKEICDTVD

| Structure (SMILES) | inhibition |
| --- | --- |
| CCOC(=O)[C@]12Cc3cc(OC)ccc3[C@H]1N(C(C)C)C(=O)c1ccccc12 | 14.9% |
| C=CCN1C(=O)C2(C(C(=O)OCC)=C(N)Oc3c2c(=O)oc2ccccc32)c2ccccc21 (stereo not given) | -7.25% |
| CCc1cccc2c(C#N)cn(CC(=O)N3CCOCC3)c12 | 1.5% |
| CN(C)CC1Oc2ccccc2OC1(O)c1ccccc1 (stereo not given) | 46.5% (active) |
| COc1ccc(CN2C(=O)NC(=O)/C(=C\c3ccc(OC)c(OC)c3OC)C2=O)cc1 | 23.3% (active) |
| C=CCN1C(=O)NC(=O)/C(=C/c2ccc(OCC(=O)Nc3ccc(C)cc3)cc2)C1=O | 15.7% |
| Cc1ccc(C)c(NC2=NCCCS2)c1 | 7.47% |
| N#Cc1ccc(Cn2cc(C(=O)c3ccco3)c3ccccc32)cc1 | 5.75% |
| O=C(COC(=O)c1ccccc1)Nc1ccc(Cl)cc1C(=O)c1ccccc1 | 7.59% |
| CCOC(=O)CNC(=O)N1Cc2cc(N3CCCCC3)ccc2-n2nncc2C1 | 5.92% |
| O=c1[nH]c(=O)n(CCc2ccc(F)cc2)c(O)c1/C=N/N1CCCCC1 | -2.89% |
| CCN1CC2C3CCC(C)(O3)C2C1 (stereo not given) | 4.06% |
| CCOC(=O)[C@]12Cc3ccccc3[C@H]1N(C1CCCCC1)C(=O)c1cc(OC)ccc12 | 39.6% (active) |
| Cc1cccc(N2C(=O)NC(=O)/C(=C\c3cnn(-c4ccccc4)c3)C2=O)c1 | 55.1% (active) |
| COc1ccc(N=Cc2c(O)n(C)c(=O)[nH]c2=O)cc1 | -7.01% |
| Cc1ccc(N2C(=O)NC(=O)C(CCc3ccncc3)(Cc3cccc(Cl)c3Cl)C2=O)cc1 (stereo not given) | -2.62% |
| CC(C)N(CC#CCC1(O)c2ccccc2-c2ccccc21)C(C)C | 3.81% |
| CCc1nnc(NS(=O)(=O)c2ccc(N=Cc3c(O)n(-c4ccccc4)c(=O)[nH]c3=O)cc2)s1 | 24.9% (active) |
| Cc1ccc(Cn2c(C)c3cnn(CC(=O)N4CCC5(CC4)OCCO5)c(=O)c3c2C)cc1 | 9.7% |
| CC1CCC(N(C)C2CCN(C)CC2)CC1 (stereo not given) | -5.21% |
| Cc1ccc(-c2cc(C(=O)N3CCC4(CC3)OCCO4)no2)cc1 | -2.79% |
| Cc1ccc(S(=O)(=O)N(C)c2ccc(C(=O)NCC3(N(C)C)CCCCC3)cc2)cc1 | 0.68% |
| COc1ccccc1N1CCN(C(CNC(=O)Oc2ccccc2)c2cccnc2)CC1 (stereo not given) | 0.85% |
| CCC(=O)CC(c1ccc([N+](=O)[O-])cc1)c1c(O)c2ccccc2oc1=O (stereo not given) | 5.29% |
| O=c1[nH]c(=O)n(-c2ccc(F)cc2)c(O)c1C=NCCN1CCCCC1 | -4.1% |
